Source: PubChem BioAssay (Tox21)
A number with no mark means an inactive call. Calls of active or inactive are those of the source. Calls come from the whole dose curve; as a rule, active = well fitted curve in the direction sought with a large enough effect in the repeat runs; inconclusive = weak or mixed curves; inactive = flat fitted curve, though single readings scatter.

Assay: qHTS assay to test for compound auto fluorescence at 535 nm (green) in HEK293 cell free culture (AID 720682)
Conditions: cell-free medium, green autofluorescence 485/535 nm, active compounds read high; series mostly up to 91.3 µM
In short: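 Each library compound, or DMSO control, is added by pintool to medium alone, comprising DMEM and 10% FBS. Emission at 535 nm following 485 nm excitation is quantified against fluorescein.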
% is set by controls: 0 for no effect and ±100 for the full control effect.

SMILES | outcome | activity change
CN=C(N)NC(=O)Nc1c(C)cccc1C | inactive | –
Cc1ccc(N(CC2=NCCN2)c2cccc(O)c2)cc1 | inactive | –
CCCCCCCCCCCCCOS(=O)(=O)O | inactive | –
Cc1ccc2c(c1)CCCN2 | inactive | –
CCCCCCCCCCCCCCN(C)C | – | -0.0109% [at 18.6 µM]
[Cl][Nd]([Cl])[Cl] | inactive | –
Nc1ccn([C@H]2CS[C@@H](CO)O2)c(=O)n1 | inactive | –
COC(=O)CC(C(C)=O)C(=O)OC (centres undefined) | inactive | –
CC(C)C(=O)OCCOc1ccccc1 | inactive | –
CCCCCc1ccco1 | inactive | –
CC(C)C(O)C(C)(C)CO (centres undefined) | inactive | –
Cc1cccc(C)c1NC(=O)c1cc(S(N)(=O)=O)c(Cl)cc1O | inactive | –
NC(=O)c1ccccc1[N+](=O)[O-] | inactive | –
CC(C)C1CCC(C(=O)N[C@H](Cc2ccccc2)C(=O)O)CC1 (some centres undefined) | inactive | –
c1ccc(CCCc2ccncc2)cc1 | inactive | –
CC[C@H]1OC(=O)[C@H](C)[C@@H](O[C@H]2C[C@@](C)(OC)[C@@H](O)[C@H](C)O2)[C@H](C)[C@@H](O[C@@H]2O[C@H](C)C[C@H](N(C)C)[C@H]2O)[C@](C)(O)C[C@@H](C)/C(=N\OCOCCOC)[C@H](C)[C@@H](O)[C@]1(C)O | inactive | –
CC1CCc2nccnc21 (centres undefined) | inactive | –
O=C(O)CNC(=O)c1ccccc1I | inactive | –
CC(C)N=C=NC(C)C | inactive | –

SMILES | outcome | activity change
Nc1nc(-c2ccc([N+](=O)[O-])cc2)cs1 | inactive | –
Cc1ccccc1S(N)(=O)=O | inactive | –
CC(=O)C(C)=O | inactive | –
CC(=O)OCCC(C)CC(C)(C)C (centres undefined) | inactive | –
CC(=O)OCC1=C(C(=O)O)N2C(=O)[C@@H](NC(=O)CSc3ccncc3)[C@H]2SC1 | inactive | –
CNc1c2c(nn1C)CCCC2 | inactive | –
CCCCCCCCCCCSCC(=O)O | inactive | –
Cc1cccc2sc(N)nc12 | inactive | –
CCCCCCC(O)CCCCCCCCCCC(=O)OC (centres undefined) | inactive | –
CC(C(=O)O)c1ccc(C(=O)c2cccs2)cc1 (centres undefined) | – | -0.0028% [at 18.6 µM]
COC(OC)OC | inactive | –
OCC(CO)n1cnc(-c2ccc(F)cc2)c1-c1ccnc(Oc2ccccc2)n1 | inactive | –
CC(C)(C)S | inactive | –
CC(C)N(C)C | inactive | –
O=S(=O)(Cl)c1c(Cl)cccc1Cl | inactive | –
O=[N+]([O-])C1(Br)COCOC1 | inactive | –
CC1=C2[C@@H]([C@H](C)CC[C@H]2/C=C(\C)C(=O)O)[C@H](O)C1 | inactive | –
CN1CCCN(C(c2ccccc2)c2ccc(Cl)cc2)CC1 (centres undefined) | inactive | –

Assay: qHTS assay to test for compound auto fluorescence at 590 nm (red) in HEK293 cell free culture (AID 720683)
Conditions: cell-free medium autofluorescence, Ex540/Em590 red; series mostly up to 91.3 µM
In short: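 Red-channel autofluorescence of compounds in culture medium (DMEM, 10% FBS), no cells, measured at 540/590 nm. Rose Bengal sodium is the reference fluorophore for equivalence.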

SMILES | outcome | fluorescence, % of fluorescent control
CN=C(N)NC(=O)Nc1c(C)cccc1C | inactive | –
Cc1ccc(N(CC2=NCCN2)c2cccc(O)c2)cc1 | inactive | –
CCCCCCCCCCCCCOS(=O)(=O)O | inactive | –
Cc1ccc2c(c1)CCCN2 | inactive | –
CCCCCCCCCCCCCCN(C)C | – | -0.0109% [at 18.6 µM]
[Cl][Nd]([Cl])[Cl] | inactive | –
Nc1ccn([C@H]2CS[C@@H](CO)O2)c(=O)n1 | inactive | –
COC(=O)CC(C(C)=O)C(=O)OC (centres undefined) | inactive | –
CC(C)C(=O)OCCOc1ccccc1 | inactive | –
CCCCCc1ccco1 | inactive | –
CC(C)C(O)C(C)(C)CO (centres undefined) | inactive | –
Cc1cccc(C)c1NC(=O)c1cc(S(N)(=O)=O)c(Cl)cc1O | inactive | –
NC(=O)c1ccccc1[N+](=O)[O-] | inactive | –
CC(C)C1CCC(C(=O)N[C@H](Cc2ccccc2)C(=O)O)CC1 (some centres undefined) | inactive | –
c1ccc(CCCc2ccncc2)cc1 | inactive | –
CC[C@H]1OC(=O)[C@H](C)[C@@H](O[C@H]2C[C@@](C)(OC)[C@@H](O)[C@H](C)O2)[C@H](C)[C@@H](O[C@@H]2O[C@H](C)C[C@H](N(C)C)[C@H]2O)[C@](C)(O)C[C@@H](C)/C(=N\OCOCCOC)[C@H](C)[C@@H](O)[C@]1(C)O | inactive | –
CC1CCc2nccnc21 (centres undefined) | inactive | –
O=C(O)CNC(=O)c1ccccc1I | inactive | –
CC(C)N=C=NC(C)C | inactive | –

SMILES | outcome | fluorescence, % of fluorescent control
Nc1nc(-c2ccc([N+](=O)[O-])cc2)cs1 | inactive | –
Cc1ccccc1S(N)(=O)=O | inactive | –
CC(=O)C(C)=O | inactive | –
CC(=O)OCCC(C)CC(C)(C)C (centres undefined) | inactive | –
CC(=O)OCC1=C(C(=O)O)N2C(=O)[C@@H](NC(=O)CSc3ccncc3)[C@H]2SC1 | inactive | –
CNc1c2c(nn1C)CCCC2 | inactive | –
CCCCCCCCCCCSCC(=O)O | inactive | –
Cc1cccc2sc(N)nc12 | inactive | –
CCCCCCC(O)CCCCCCCCCCC(=O)OC (centres undefined) | inactive | –
CC(C(=O)O)c1ccc(C(=O)c2cccs2)cc1 (centres undefined) | – | -0.0893% [at 18.6 µM]
COC(OC)OC | inactive | –
OCC(CO)n1cnc(-c2ccc(F)cc2)c1-c1ccnc(Oc2ccccc2)n1 | inactive | –
CC(C)(C)S | inactive | –
CC(C)N(C)C | inactive | –
O=S(=O)(Cl)c1c(Cl)cccc1Cl | inactive | –
O=[N+]([O-])C1(Br)COCOC1 | inactive | –
CC1=C2[C@@H]([C@H](C)CC[C@H]2/C=C(\C)C(=O)O)[C@H](O)C1 | inactive | –
CN1CCCN(C(c2ccccc2)c2ccc(Cl)cc2)CC1 (centres undefined) | inactive | –
